# Assay results reported in the supplement of paper PMC12636033.
# ± gives the standard deviation of the averaged measurements. Whole data set: some 33,000 sequences, median “E-score (rank enrichment, -0.5 to 0.5)” near -0.0028, cut for the highest 2% near 0.23. The entries come from a sample that favours the highest values as a whole.
# System: 2Sb-muMax20 (muMax20 with two 1,3-bis(methyl)benzene Cys staples, A13C/A17C and Q88C/A92C, C-terminal Lys)
# Test: PBM 8-mer E-score (E-score (rank enrichment, -0.5 to 0.5)); higher = stronger preferential binding
# Experimental: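 Protein binding microarray (universal PBM chip covering all 10-mers in fixed probe flanks) with chemically synthesized human Max(13-93) bHLH-LZ analogs (not full-length Max) bearing noncanonical residues (hArg, Tha, Aib, Nle at 65) and aromatic Cys staples. Read-out per 8-mer (and its reverse complement): E-score (rank-based enrichment, -0.5 to 0.5) and Z-score of median probe intensity.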
row,Sequence,PBM 8-mer E-score
1,ACTAATTA,0.226 ± 0.024
2,ATAAAGTA,0.166 ± 0.053
3,AAAATCAG,-0.00194 ± 0.044
4,GCTGCGCA,-0.147 ± 0.022
5,AAGTACGC,0.0498 ± 0.026
6,ACCTCTGA,-0.0896 ± 0.0083
7,ATATCCTA,0.0634 ± 0.0093
8,CGCCTCAA,0.0117 ± 0.0089
9,AGTATATG,0.153 ± 0.051
10,GAAAATTA,0.2425 ± 0.002
11,AGGGGTAG,0.309 ± 0.059
12,CAACTCAG,-0.162 ± 0.038
13,CTATATCC,0.217 ± 0.014
14,AACGAGAT,-0.0543 ± 0.025
15,ATACAAAA,0.296 ± 0.014
16,CTATATAC,0.214 ± 0.027
17,AAACATAA,0.28 ± 0.013
18,AAAGTTTC,-0.0128 ± 0.036
19,CATCCTAG,0.0659 ± 0.037
20,CGACGATA,-0.0378 ± 0.027
21,ATGGAAGG,-0.00186 ± 0.021
22,AAAACGAG,-0.00059 ± 0.034
23,CAGAGCAG,-0.155 ± 0.026
24,CAAATACA,0.23 ± 0.0088
25,CGTCCGTC,-0.11 ± 0.051

row,Sequence,PBM 8-mer E-score
1,CCTGCGAA,-0.0794 ± 0.0094
2,CTAACCGC,-0.0848 ± 0.018
3,AATAATAG,0.146 ± 0.0061
4,GCCCGAAC,-0.0411 ± 0.062
5,CCAACACC,-0.11 ± 0.046
6,GACCCATA,0.23906 ± 6.4e-05
7,CTACGCGC,-0.0145 ± 0.047
8,CATACGTA,0.3021 ± 0.0027
9,GGAATTAA,0.166 ± 0.031
10,ACCTGTGA,-0.138 ± 0.064
11,CGATATAG,0.00229 ± 0.039
12,CACGCGTG,0.303 ± 0.039
13,CGCGTCGC,-0.0885 ± 0.02
14,ACATGTAC,0.309 ± 0.014
15,TACCGAGA,-0.0899 ± 0.043
16,AGTGGGGC,0.0302 ± 0.058
17,GGTCAATA,0.238 ± 0.015
18,CTCGTATC,0.0723 ± 0.026
19,CAGTTGAA,0.0124 ± 0.054
20,ATGGGAAA,0.00532 ± 0.065
21,CACGTGGA,0.383 ± 0.029
22,GCAGCCAA,-0.0475 ± 0.046
23,TACCCCTA,0.316 ± 0.0051
24,ACGTATGC,0.238 ± 0.066
25,CGGTATTA,-0.1001 ± 0.00022

row,Sequence,PBM 8-mer E-score
1,TAGTTCGA,0.117 ± 0.065
2,AATGACCG,-0.0804 ± 0.021
3,GTTGGGTA,0.1494 ± 0.00044
4,CTATTCAC,-0.0182 ± 0.015
5,AGTTTATC,0.182 ± 0.027
6,GGTTGTTA,0.116 ± 0.038
7,ATTTTATG,0.0605 ± 0.031
8,ATAAACAA,0.157 ± 0.019
9,CACAACAC,0.219 ± 0.035
10,CTATACTA,0.169 ± 0.015
11,AATTTGGA,0.0432 ± 0.015
12,ATGTCGCG,-0.163 ± 0.042
13,ACATAGTA,0.141 ± 0.013
14,CATATTAC,0.146 ± 0.071
15,CGTGGAAC,-0.0767 ± 0.0022
16,CCATGGGG,-0.134 ± 0.03
17,AATTGGCT,0.131 ± 0.011
18,ATGAAATG,0.277 ± 0.066
19,ACAATACC,0.247 ± 0.01
20,ATATTTAA,0.256 ± 0.024
21,ATGCATAC,0.253 ± 0.0083
22,GATAACTA,0.237 ± 0.0032
23,ACATGCAT,0.363 ± 0.013
24,ACATAATC,0.142 ± 0.023
25,AGGCGCTA,-0.116 ± 0.03

row,Sequence,PBM 8-mer E-score
1,GCTACATA,-0.0387 ± 0.017
2,CATGCATC,0.0655 ± 0.044
3,ACAGGATA,0.046 ± 0.059
4,AATATACT,0.0704 ± 0.03
5,AATAAAAT,0.0858 ± 0.023
6,GAAAGGAA,0.00148 ± 0.06
7,CCCATTAA,0.13 ± 0.0083
8,CACAGCAC,-0.0272 ± 0.038
9,AAGTGGGA,0.281 ± 0.018
10,ACTTGCGA,0.141 ± 0.053
11,CCTACACC,0.00456 ± 0.037
12,CCGCTGCC,-0.123 ± 0.029
13,CATGTTGC,0.0698 ± 0.024
14,ATAACGTA,0.16 ± 0.052
15,GACATTAA,0.0446 ± 0.036
16,ATGTTGAC,0.0701 ± 0.026
17,ATATATCA,0.18 ± 0.048
18,ATCGGCTG,-0.182 ± 0.06
19,AAACTTGA,0.163 ± 0.048
20,CCAAACTA,0.234 ± 0.0031
21,ATGATACC,0.127 ± 0.024
22,GCTACTAC,0.233 ± 0.0041
23,ATGAAAAC,0.0577 ± 0.019
24,CACACCTG,-0.176 ± 0.087
25,ATCCACAA,0.0617 ± 0.059

row,Sequence,PBM 8-mer E-score
1,GATTAATC,-0.0411 ± 0.03
2,CCGAGAGC,-0.304 ± 0.02
3,ATTATAAT,0.141 ± 0.034
4,TAGGGGCA,0.267 ± 0.013
5,ATCACCCA,0.0137 ± 0.037
6,ATGACTGC,0.00213 ± 0.035
7,ACAAAATA,0.193 ± 0.13
8,TATATCCA,0.157 ± 0.048
9,CTAGTAAA,0.11 ± 0.069
10,ACGATAGC,0.0621 ± 0.019
11,ACCCTCCC,0.289 ± 0.04
12,CCCGCCCG,0.116 ± 0.12
13,GAGGGGCA,0.0724 ± 0.043
14,TACGTGCA,0.1615 ± 0.00067
15,AGTACGTC,0.257 ± 0.02
16,TAACGGAA,0.149 ± 0.021
17,GAAATTTC,0.245 ± 0.17
18,GTTTTGTA,0.279 ± 0.035
19,CCTCCGTC,0.0056 ± 0.021
20,ATCACGTA,0.163 ± 0.032
21,TGCCCCCA,0.0887 ± 0.0026
22,GTCGCGAA,-0.208 ± 0.09
23,TGCATGCA,0.132 ± 0.01
24,ATCCCCAA,0.301 ± 0.04
25,ACATACAC,0.127 ± 0.016

row,Sequence,PBM 8-mer E-score
1,AACCCCAT,0.156 ± 0.03
2,CAAATCCA,0.0168 ± 0.048
3,GAGTGCAC,-0.0155 ± 0.11
4,CCATGGGA,0.123 ± 0.019
5,ATATCCAT,0.137 ± 0.14
6,CATTAGAA,0.00421 ± 0.034
7,ACCCTTGA,-0.145 ± 0.041
8,CCCCTCCG,0.00173 ± 0.08
9,ACTTAAGC,-0.134 ± 0.061
10,ACCTGATC,-0.0825 ± 0.031
11,ACACGTAC,0.0764 ± 0.051
12,CTGACTTA,0.107 ± 0.048
13,AAGTATGT,0.0914 ± 0.0063
14,ATTGTTGC,0.00699 ± 0.061
15,ATTCCGTA,-0.178 ± 0.0038
16,CGATACGA,-0.06 ± 0.12
17,CGTGGGTA,0.00707 ± 0.0098
18,ATACAAGC,0.284 ± 0.043
19,GCCGTGTA,0.0129 ± 0.059
20,GGTATTTA,0.118 ± 0.052
21,CGACGGAA,-0.109 ± 0.041
22,ACACGTAG,0.0467 ± 0.016
23,ACCCATAC,0.119 ± 0.051
24,TCATACAA,0.235 ± 0.035
25,TGCCCCAA,0.304 ± 0.012

row,Sequence,PBM 8-mer E-score
1,AAAGTACT,0.136 ± 0.092
2,CTATCATA,0.149 ± 0.03
3,AAGGCACG,0.076 ± 0.023
4,TAGACCCA,0.243 ± 0.021
5,GATATGAA,0.103 ± 0.013
6,GTGCCCGA,-0.169 ± 0.03
7,ATAATCAG,0.198 ± 0.028
8,ACCAAAGT,-0.131 ± 0.004
9,CACATGTC,-0.0158 ± 0.02
10,CATGTTCA,0.151 ± 0.025
11,AGAACCAG,-0.11 ± 0.019
12,AATAGCAA,0.106 ± 0.11
13,GAGTTAAC,0.0742 ± 0.055
14,GACATAGA,-0.0561 ± 0.027
15,GGCATTAA,-0.00398 ± 0.043
16,CAGGTAGG,0.0772 ± 0.037
17,AGTGGCTA,-0.0163 ± 0.084
18,CATAGCTA,0.17 ± 0.065
19,GATCATAA,0.278 ± 0.0031
20,CCAGATCG,-0.185 ± 0.061
21,CGGCTGAG,-0.16 ± 0.018
22,CGGATTCC,-0.0954 ± 0.031
23,TTAATGAA,0.115 ± 0.088
24,GCTAGGTA,-0.0432 ± 0.18
25,AAAGTGCA,0.0798 ± 0.0049

row,Sequence,PBM 8-mer E-score
1,AATAGTGT,0.1565 ± 0.001
2,CTGGGGAA,-0.106 ± 0.0058
3,AGGAGGGC,-0.0974 ± 0.038
4,GTGATTAA,0.234 ± 0.019
5,CTCCCCCA,-0.142 ± 0.09
6,ATCAGCCC,0.231 ± 0.03
7,ACTGCAGC,0.0488 ± 0.072
8,AGACCCCA,0.283 ± 0.011
9,AGCCCCGG,-0.0543 ± 0.054
10,CCGCCCCA,0.349 ± 0.038
11,ACATTCTC,-0.0346 ± 0.019
12,CATTCTTC,0.0315 ± 0.021
13,ATACACAC,0.0901 ± 0.038
14,GGCGGGGA,0.403 ± 0.025
15,AACATGTA,0.258 ± 0.027
16,AGCTTAGC,-0.123 ± 0.011
17,GCGGAAGA,-0.0695 ± 0.055
18,CCCGCCCA,0.4 ± 0.012
19,GACAATGC,0.0134 ± 0.02
20,CATGTACG,0.311 ± 0.024
21,ACTCACAA,0.124 ± 0.028
22,AAAGGAGA,0.102 ± 0.13
23,AAAGGCGA,0.17 ± 0.0091
24,GGTGGGTA,0.282 ± 0.063
25,AAGTATAC,0.236 ± 0.038

row,Sequence,PBM 8-mer E-score
1,ATGCATCG,0.0238 ± 0.0075
2,AGCATAAG,0.0893 ± 0.055
3,CACAAGTC,-0.0773 ± 0.025
4,CTAACTAA,0.0585 ± 0.065
5,AACGTGCC,0.0151 ± 0.03
6,CCGTAACC,-0.243 ± 0.07
7,AAGACACA,0.0534 ± 0.033
8,TGAATTAA,0.255 ± 0.0052
9,AGTGTGCA,0.127 ± 0.052
10,TAAGTTCA,-0.0564 ± 0.0074
11,GAGGATGA,0.0986 ± 0.081
12,CAACACCC,0.252 ± 0.0077
13,ATATATAT,0.00253 ± 0.052
14,CAGAATTA,-0.00473 ± 0.0023
15,TCCCTTCA,0.0279 ± 0.022
16,CTTGTACA,0.0642 ± 0.09
17,ACAGCAAA,0.0417 ± 0.047
18,ACCGGCGT,-0.189 ± 0.05
19,ATGTCTGC,-0.0456 ± 0.036
